High-throughput results as filed in PubChem BioAssay.
Most compounds without a hit are left out; they make up all but 6.6% or so of the library.
HT1080 IDH1KD tx: qHTS for induction of synthetic lethality in tumor cells producing 2HG: qHTS for the HT-1080-IDH1KD cell line. HT-1080 IDH1 knockdown viability, ATP luminescence, 48 h. Potency, µM (highest dose often 46.1 µM), for inactives: at the highest dose activity, negative = toxicity, hits mostly cytotoxic. 2% of 360,000 active. AID 686971, 2013;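 also: 0% = DMSO wells and -100% = cell-free medium wells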
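Luminescent ATP read-out (CellTiter-Glo, 10 min at room temperature) after 48 h compound exposure at 37 °C gave viability of IDH1-knockdown HT-1080 cells. Activity was normalised to DMSO and cell-free wells, then fitted as concentration-response curves.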
KB-3-1 cytotox: qHTS assay for MDR1-selective chemotherapeutics: Primary screen using the parental adenocarcinoma cell KB-3-1; KB-3-1 viability, CellTiter-Glo ATP luminescence, 72 h; Potency, µM (series often up to 46.1 µM), usual class: cytotoxic; 1.4% of 400,000 active; also: % is scaled to controls: 0 for no effect and ±100 for the full control effect; nearly all actives have a fitted effect of over 60% in size
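Screening of KB-3-1 cells (DMEM, 10% FBS, phenol-red free) ran from lowest to highest compound concentration; after 72 h at 37 °C viability was read luminescently and curves fitted.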
HT1080-NT tox: qHTS for induction of synthetic lethality in tumor cells producing 2HG: qHTS for the HT-1080-NT fibrosarcoma cell line. HT-1080-NT fibrosarcoma viability, CellTiter-Glo ATP luminescence, 48 h. Potency, µM (titrated, usually from 46.1 µM), inactives show at the highest dose activity, negative = less viability, usual class: cytotoxic. 1.6% of 360,000 active. AID 686970, 2013;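 also: NT is the 2HG producing partner of a matched IDH1 knockdown line; 0% = DMSO-treated cells and -100% = media-only wells without cells; nearly all actives have a fitted effect of over 55% in size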
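Luminescent CellTiter-Glo readout after 48 hours of compound exposure at 37 degrees C defined viability of HT-1080-NT cells. Activity was normalized to DMSO wells and cell-free media wells; concentration-response curves were fitted and assigned curve classes.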
KB-V1 cytotox: qHTS assay for MDR1-selective chemotherapeutics: Primary screen using the drug-selected MDR subline cells KB-V1. KB-V1 MDR cells viability, CellTiter-Glo, 72 h. Potency, µM (highest dose often 46.1 µM), hits mostly cytotoxic. 3.4% of 400,000 active; also: % is scaled to controls: 0 for no effect and ±100 for the full control effect; nearly all actives have a fitted effect of over 60% in size
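Cytotoxicity toward P-gp-expressing KB-V1 cells was determined as loss of CellTiter-Glo luminescence after 72 h at 37 degrees C. Compounds were tested in quantitative HTS format across a concentration range, with curves fitted to normalized data.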
TGFb inhibitor: qHTS for Inhibitors of TGF-b | HepG2 CAGA-GFP TGF-b/SMAD3 reporter, GFP fluorescence, 18 h; TGF-beta stimulated, 500 pg/mL final | Potency, µM (titrated, usually from 46.1 µM), without a hit: at the highest dose activity, negative = inhibition, actives largely listed as inhibitors | 1.2% of 410,000 active | AID 588855, 2011; also: % is scaled to controls: 0 for no effect and ±100 for the full control effect; nearly all actives have a fitted effect of over 65% in size
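HEPG2 CAGA-GFP, 1000 cells/well; 2 h settle, 37 C; cpd via pin tool; TGF-b 500 pg/mL final; 18 h, 37 C; GFP imaging ex488/em500-530; %Activity normalised to -TGF-b and +DMSO controls; CRC fit, curve class.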
HepG2 viability: qHTS for Inhibitors of TGF-b: Cytotox Counterscreen; Potency, µM (highest dose often 46.1 µM), for the others: at the top dose activity change, negative = cytotoxicity, most hits filed as cytotoxic; 0.76% of 410,000 active; HepG2 CAGA-GFP viability, ATP luminescence, 18 h; AID 588856, 2011
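CellTiter-Glo luminescence gave cytotoxicity after 18 hours at 37 degrees C. The cells were HepG2 CAGA-GFP in 1% FBS DMEM, stimulated with 500 pg/mL TGF-beta after compound addition. %Activity was normalised to no-cell wells (complete cell-killing) and DMSO (no toxicity), and curves were fitted and classified.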
Starred values were filed as active, the others as inactive. Calls follow the shape of the dose curve; as a rule, active = well fitted curve in the direction sought with a large enough effect; inconclusive = small, poorly fitted or top-dose-only effect, or another doubt; inactive = no such curve, though single readings can be large; an effect the other way counts as inactive or inconclusive. Potency is read from the fitted curve at half-maximal effect.

Results for CCOc1ccc(NS(=O)(=O)c2ccc3c(c2)NC(=O)CCS3)cc1 ?
KB-3-1 cytotox: inactive; KB-V1 cytotox: inconclusive; TGFb inhibitor: -22.3%; HepG2 viability: -22.7%

How did COc1ccc(N2CCN(CC(=O)Nc3sccc3C#N)CC2)cc1 do in these assays?
HT1080 IDH1KD tx: -0.5%; KB-3-1 cytotox: inactive; HT1080-NT tox: 1.9%; KB-V1 cytotox: 16.4µM*; TGFb inhibitor: 1.9%; HepG2 viability: -2.6%

Results for CCN(CC)S(=O)(=O)c1cc(-c2ccc(=O)n(C(C)C(=O)Nc3cccc(C#N)c3)n2)ccc1C (stereo not drawn) ?
KB-3-1 cytotox: inactive; KB-V1 cytotox: inactive; TGFb inhibitor: -14.1%; HepG2 viability: -27.4%

Results for CCOc1ccc(-c2c[n+]3c(n2-c2ccccc2)CCCCC3)cc1 ?
HT1080 IDH1KD tx: 18.4µM*; KB-3-1 cytotox: 5.8µM*; HT1080-NT tox: inconclusive; KB-V1 cytotox: inconclusive; TGFb inhibitor: inconclusive; HepG2 viability: -41.7%

Results for CN(Cc1ccc(Cl)s1)C(=O)CCl ?
HT1080 IDH1KD tx: 8.2µM*; KB-3-1 cytotox: inconclusive; HT1080-NT tox: 20.6µM*; KB-V1 cytotox: inconclusive; TGFb inhibitor: 7.08µM*; HepG2 viability: -63.0%

How did CC(C)=CCC/C(C)=C/CNC(=O)C[C@H]1C[C@H](C(=O)N(C(C)C)C(C)C)[C@@]2(C)c3[nH]c4ccc(Cl)cc4c3CCN2C1=O do in these assays?
HT1080 IDH1KD tx: 11.1%; KB-3-1 cytotox: inactive; HT1080-NT tox: 5.2%; KB-V1 cytotox: inactive; TGFb inhibitor: -23.0%; HepG2 viability: -4.2%

Results for CCc1cc2c(Sc3nc4ccccc4s3)ncnc2s1 ?
HT1080 IDH1KD tx: inconclusive; KB-3-1 cytotox: 11.6µM*; HT1080-NT tox: 5.17µM*; KB-V1 cytotox: inconclusive; TGFb inhibitor: 0.0%; HepG2 viability: -18.3%

How did CCC(=O)N1CCc2cc(S(=O)(=O)NC(CC(C)C)C(=O)Nc3cc(C)ccc3OC)ccc21 (stereo not drawn) do in these assays?
KB-3-1 cytotox: inactive; KB-V1 cytotox: inactive; TGFb inhibitor: -13.3%; HepG2 viability: -0.8%

How did O=S(=O)(c1cccc(-c2nc3ccccc3s2)c1)N1CCCC1 do in these assays?
HT1080 IDH1KD tx: inconclusive; KB-3-1 cytotox: inconclusive; HT1080-NT tox: -9.3%; KB-V1 cytotox: 14.6µM*; TGFb inhibitor: -15.6%; HepG2 viability: -9.0%

What do the screens show for `COc1ccccc1C(=O)Nc1ccc2c(c1)CN(C(=O)CSC)CC2`?
HT1080 IDH1KD tx: 10.3µM*; KB-3-1 cytotox: 25.9µM*; HT1080-NT tox: 13µM*; KB-V1 cytotox: inactive; TGFb inhibitor: -13.5%; HepG2 viability: -14.8%

What do the screens show for `O=C(Nc1ccncc1)c1ccc2ccccc2c1`?
HT1080 IDH1KD tx: -7.2%; KB-3-1 cytotox: inactive; HT1080-NT tox: -9.4%; KB-V1 cytotox: 16.4µM*; TGFb inhibitor: 1.7%; HepG2 viability: -30.9%

How did Cc1c(-c2ccccc2)oc2c(C(=O)N3CCN(c4ccccc4F)CC3)cccc2c1=O do in these assays?
HT1080 IDH1KD tx: 11.7%; KB-3-1 cytotox: inconclusive; HT1080-NT tox: 11.4%; KB-V1 cytotox: 4.61µM*; TGFb inhibitor: 20.4%; HepG2 viability: -4.0%

Results for COc1cc2nc(C3CCC3)nc(N3CCN(c4ccccc4OC)CC3)c2cc1OC ?
HT1080 IDH1KD tx: -20.3%; KB-3-1 cytotox: inactive; HT1080-NT tox: -17.1%; KB-V1 cytotox: 7.31µM*; TGFb inhibitor: inconclusive; HepG2 viability: -129.9%
